Structures are written as SMILES. About 2,100 (0.53%) of roughly 400,000 compounds were called active. Roughly 14% stayed inconclusive and do not appear here. How the calls were made is not given here. Only a selection was taken, and actives are over-represented in it overall.

This assay deals with Ataxin-2 (Homo sapiens) (UniProt Q99700). The assay can be described thus: qHTS for Inhibitors of ATXN expression. The assay is classed as functional.
Sequence of Ataxin-2 (Homo sapiens) (Q99700 whole entry): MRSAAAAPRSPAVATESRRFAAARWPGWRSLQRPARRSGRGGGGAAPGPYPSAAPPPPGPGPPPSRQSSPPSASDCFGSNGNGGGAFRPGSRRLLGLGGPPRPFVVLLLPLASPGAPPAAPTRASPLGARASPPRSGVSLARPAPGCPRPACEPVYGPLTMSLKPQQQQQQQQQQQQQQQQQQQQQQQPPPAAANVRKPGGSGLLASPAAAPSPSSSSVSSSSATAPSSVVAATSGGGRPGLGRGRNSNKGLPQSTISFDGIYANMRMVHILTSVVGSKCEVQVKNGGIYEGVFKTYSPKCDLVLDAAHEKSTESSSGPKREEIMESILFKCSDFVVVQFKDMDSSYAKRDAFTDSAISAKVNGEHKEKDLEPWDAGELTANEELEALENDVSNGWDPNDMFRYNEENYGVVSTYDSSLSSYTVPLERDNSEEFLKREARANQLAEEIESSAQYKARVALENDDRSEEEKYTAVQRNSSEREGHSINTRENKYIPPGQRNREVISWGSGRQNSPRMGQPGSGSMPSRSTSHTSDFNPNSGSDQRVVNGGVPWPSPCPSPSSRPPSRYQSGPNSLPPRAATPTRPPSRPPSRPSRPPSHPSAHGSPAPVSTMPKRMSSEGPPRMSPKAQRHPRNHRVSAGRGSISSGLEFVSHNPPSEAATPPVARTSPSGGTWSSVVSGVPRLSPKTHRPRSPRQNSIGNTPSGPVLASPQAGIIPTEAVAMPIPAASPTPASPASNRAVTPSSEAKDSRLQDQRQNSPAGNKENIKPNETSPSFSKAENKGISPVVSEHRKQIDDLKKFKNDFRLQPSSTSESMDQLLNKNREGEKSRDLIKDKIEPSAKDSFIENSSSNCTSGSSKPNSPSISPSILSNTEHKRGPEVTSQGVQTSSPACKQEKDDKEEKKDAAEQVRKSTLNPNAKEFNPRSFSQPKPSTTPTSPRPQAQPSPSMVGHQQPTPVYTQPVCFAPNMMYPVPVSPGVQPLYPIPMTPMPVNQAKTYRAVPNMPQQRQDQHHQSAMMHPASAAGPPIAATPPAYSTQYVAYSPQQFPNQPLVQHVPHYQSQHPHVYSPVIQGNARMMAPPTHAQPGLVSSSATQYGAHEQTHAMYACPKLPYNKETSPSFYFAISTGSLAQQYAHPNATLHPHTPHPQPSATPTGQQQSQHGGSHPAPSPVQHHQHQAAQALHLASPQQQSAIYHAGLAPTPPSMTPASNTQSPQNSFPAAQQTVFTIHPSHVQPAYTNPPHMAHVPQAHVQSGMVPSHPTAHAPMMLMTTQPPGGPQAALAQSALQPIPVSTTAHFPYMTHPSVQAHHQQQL
Regarding `N#C/C(=C/c1ccc(-c2ccc(Br)cc2)o1)C(=O)NC1CCCCC1`, the Potency result was “inactive”.

As to `Cc1ccc(NC(=O)Cc2nc(-c3c[nH]c(C(=O)N4CCCC4)c3)cs2)c(C)c1`, the Potency result was “inactive”.

As for `CN1CCN(C(=O)CCN2C(=O)/C(=C\c3ccc(F)cc3)SC2=S)CC1`, the Potency is 39.8 µM (active).

On to `CCOc1ccccc1NC(=O)c1c(NC(=O)Cc2ccc(OC)cc2)sc2c1CCC2`, for which the Potency is 25.1 µM (active).

For the molecule `Cc1nn(Cc2ccccc2)c(Cl)c1/C=N/NC(=O)c1cccnc1`, the Potency result is “inactive”.

For the molecule `Cc1c(Br)c(=O)oc2c(Br)c(O)ccc12`, the Potency entry was “inactive”.

As for `COc1cc(C=C2C(=O)C=CC2=O)ccc1O`, the Potency was 14.1 µM (active).

On to `Cc1cc(=O)oc2cc(OC(=O)c3ccco3)ccc12`, for which the Potency entry was “inactive”.

For `CCOc1ccccc1NC(=O)c1ccc2c(O)c(S(=O)(=O)c3ccccc3)c(O)nc2c1`, the Potency entry was “inactive”.

With `CNS(=O)(=O)c1ccc2c3c(cccc13)C(=O)N2`, the Potency result is “inactive”.

Regarding `CCOc1ccc(C2C(C#N)=C(N)Oc3cc(O)ccc32)cc1OCC` (stereo not given), the Potency result is “inactive”.

In the case of `CCc1nnc(NC(=O)c2ccc(S(=O)(=O)N(CCOC)CCOC)cc2)s1`, the Potency result is “inactive”.

As for `CN1CCC(N(C)C(=O)c2sc3cc(F)ccc3c2Cl)CC1`, the Potency result is “inactive”.

Turning to `O=C1/C(=C/c2cccc(Cl)c2)CSc2sccc21`, the Potency entry was “inactive”.

With `Cc1cc(C)nc(N(C#N)Cc2ccc(Cl)cc2)n1`, the Potency entry is “inactive”.

On to `Cc1cc(NC(C)C)n2c(nc3ccccc32)c1C#N`, for which the Potency result is “inactive”.

For the molecule `O=C(N/N=C/c1ccc([N+](=O)[O-])o1)c1cc2ccccc2o1`, the Potency is 10 µM (active).

In the case of `COc1ccc(OC)c(NC(=O)c2cnc(Nc3ccc(C)c(Cl)c3)c3ccccc23)c1`, the Potency result is “inactive”.

As to `O=C(Nc1ccc(F)cc1F)c1cc(Cl)sc1Cl`, the Potency result was “inactive”.

Take `COCCCn1c(C)nnc1SCc1ccc(C(C)(C)C)cc1`: the Potency result was “inactive”.

In the case of `Cc1cc(C(=O)Nc2ccc(Cl)c(S(=O)(=O)N3CCOCC3)c2)c2ccccc2n1`, the Potency entry was “inactive”.

For `CCN(CC)S(=O)(=O)c1cccc(-c2nnc(SCC(N)=O)n2C)c1`, the Potency result was “inactive”.

On to `CSc1c(CC(=O)NCCCO)n(Cc2ccccc2)c2ccccc12`, for which the Potency result was “inactive”.

For `CCC(=O)c1cc2c(C)cc(=O)oc2c(C)c1O`, the Potency result was “inactive”.

Regarding `Nc1nc2ccccc2cc1S(=O)(=O)c1ccccc1`, the Potency entry was “inactive”.

For `N=C(N)N/N=C(\c1ccc(F)cc1)c1ccc(C(F)(F)F)cc1`, the Potency is 5.97 µM (active).

With `COc1ccc(CC(N)c2csc(NC(=O)Nc3ccccc3-c3ccccc3)n2)cc1` (stereo not given), the Potency is 39.8 µM (active).

As for `Cc1cc(OCC(=O)N2CCC(O)(c3ccc(Cl)cc3)CC2)c2c(C)cc(=O)oc2c1`, the Potency result was “inactive”.

Consider `COCCCn1c(=O)/c(=C/c2ccccc2OC(C)C)s/c1=C(\C#N)C(=O)Nc1ccc(C(=O)O)cc1`, for which the Potency entry is “inactive”.

Turning to `CC(=O)c1ccc(F)c(-c2cc(C)cc3c2OC(CNC(=O)c2csc(C)n2)C3)c1` (stereo not given), the Potency entry was “inactive”.

Regarding `COCCn1c(SC2CCCCC2=O)nnc1-c1ccncc1` (stereo not given), the Potency entry is “inactive”.

As to `O=C(COC(=O)C1=Cc2ccccc2OC1)NCc1ccco1`, the Potency result was “inactive”.

Consider `O=C(O)c1ccc(S(=O)(=O)N2CCN(c3ccccn3)CC2)cc1`, for which the Potency result is “inactive”.

With `Cc1cc(C)c2nc3nc(C)c(C)cc3c(N)c2c1`, the Potency entry was “inactive”.

As to `Cc1ccc(-n2nc(C)c3c(C(=O)OCC(=O)N(C)C4CCS(=O)(=O)C4)cc(-c4ccccc4)nc32)cc1` (stereo not given), the Potency result was “inactive”.

For `Cc1ccc(O)c(NN=C2C(=O)CC(C)(C)CC2=O)c1`, the Potency was 20 µM (active).

Take `C=Cc1ccc(Cn2c(C(=O)O)c(CNC3CCCC3)c3ccc(C)cc32)cc1`: the Potency was 44.7 µM (active).

Turning to `COCc1ccc(C(=O)Nc2ccccc2C(=O)NCc2cccnc2)cc1`, the Potency result was “inactive”.

For `C=CC[C@@H](Cc1ccc(F)cc1)C(=O)OC[C@@H]1CCCN1C(=O)[C@H](CC=C)CC(=O)N[C@H](CO)Cc1ccccc1`, the Potency is 39.8 µM (active).

As for `Oc1ccc(Cl)cc1/C=N/c1ccc2c3c(cccc13)CC2`, the Potency result was “inactive”.

For the molecule `COC(=O)c1cc(S(=O)(=O)N2CCN(Cc3ccccc3)CC2)cn1C`, the Potency result was “inactive”.

For the molecule `C/C(CCCO)=N/Nc1ccc([N+](=O)[O-])cc1[N+](=O)[O-]`, the Potency result is “inactive”.

Turning to `COc1ccc(OC(F)(F)F)cc1CC1(C)C(=O)Nc2ccc(-c3ccsc3)cc21` (stereo not given), the Potency was 39.8 µM (active).

As for `O=c1c(Cl)c(Cl)cnn1Cc1nnc(-c2ccccc2Br)o1`, the Potency is 39.8 µM (active).

As for `COC1=C(OC)C(=O)C(Sc2ccc3ccccc3c2)=CC1=O`, the Potency is 33.6 µM (active).

`Cn1c(-c2ccc(C#N)cc2)c(C#Cc2ccccc2)c2ccccc21`: the Potency entry is “inactive”.

For `Cc1cccc(CC(=O)N2CCC(N3CCC(C(=O)N4CCOCC4)CC3)CC2)c1`, the Potency entry is “inactive”.

For `CCN(CC)CCNC(=O)c1[nH]c2ccccc2c1Sc1ccc(Cl)cc1`, the Potency was 28.2 µM (active).

Take `CCOCCCn1c(=N)c(C(=O)NCC2CCCO2)cc2c(=O)n3cc(C)ccc3nc21` (stereo not given): the Potency entry was “inactive”.

With `CC(=O)Nc1ccc2cc3ccc(NC(C)=O)cc3nc2c1`, the Potency entry was “inactive”.

Take `COCCNc1nc(NCc2ccc(C(C)C)cc2)c2sccc2n1`: the Potency is 35.5 µM (active).

For `COc1ccc(/N=c2\oc3c(OC)cccc3cc2C(=O)NCc2ccco2)c(OC)c1`, the Potency is 22.4 µM (active).

For `Cc1ccc(C)c(N2CCN(C(=O)CCC(=O)Nc3ccc4nc(N5CCCCC5)cc(C)c4c3)CC2)c1`, the Potency entry is “inactive”.

For `CCN1C(=O)c2cccc3c(S(=O)(=O)NC(Cc4ccccc4)C(=O)O)ccc1c23` (stereo not given), the Potency result is “inactive”.

With `Cc1nn(Cc2ccccc2)c(C)c1C(=O)N1CCN(S(=O)(=O)/C=C/c2ccccc2)CC1`, the Potency result is “inactive”.

Consider `O=C(NCc1ccco1)c1cccc2c1C(=O)c1ccc(N3CCC(Cc4ccccc4)CC3)cc1S2(=O)=O`, for which the Potency entry was “inactive”.

For the molecule `O=C(Nc1nc[nH]n1)c1cccc(S(=O)(=O)N2CCOCC2)c1`, the Potency entry was “inactive”.

As to `COCC(C)NC(=O)c1cc(-c2ccc(O)cc2)on1` (stereo not given), the Potency result is “inactive”.

With `Oc1ccc(N=Nc2ccc3c(c2)OCCO3)c2ncccc12`, the Potency was 15.8 µM (active).

For `O=C1[C@@H](c2ccccc2)[C@@H](c2ccccc2)N1c1cccnc1`, the Potency is 25.1 µM (active).

For `O=C(COc1ccccc1Br)NCCC1=CCCCC1`, the Potency entry is “inactive”.

For `CCCCN1CCc2c1nc1ccc(Br)cc1c2N`, the Potency was 31.6 µM (active).

For `CCn1c2ccccc2c2cc(CNCc3ccc(OC)cc3OC)ccc21`, the Potency was 42.3 µM (active).

As for `Cc1nc2nc(-c3ccccc3)cn2nc1C`, the Potency entry is “inactive”.

With `CCOC(=O)N1CCC2(CC1)C(C#N)=C(N)Oc1c2sc2nc(C)cc(C)c12`, the Potency is 25.1 µM (active).

The values above are taken from ChEMBL document CHEMBL1201862, “PubChem BioAssay data set” (2004).
